The whole screen tested about 96,000 compounds, of which about 19,000 (20%) were called active.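 The calls were made as follows: active = blocking of liver enzyme CYP2C9 beyond about 50% at 5 µM (limit read from the data); inactive = the rest.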 Only a sample is shown.
The compounds below were run against Cytochrome P450 2C9 (Homo sapiens) (UniProt P11712) (assay: blockers of cytochrome P450 2C9 activity – biochemical, luminescence, ADME assay, primary screen (AID 777)). Conditions: CYP2C9 Supersomes, luciferin-H conversion, at 5 µM, hits give high values.
Sequence of Cytochrome P450 2C9 (Homo sapiens) (P11712 whole entry, looked up): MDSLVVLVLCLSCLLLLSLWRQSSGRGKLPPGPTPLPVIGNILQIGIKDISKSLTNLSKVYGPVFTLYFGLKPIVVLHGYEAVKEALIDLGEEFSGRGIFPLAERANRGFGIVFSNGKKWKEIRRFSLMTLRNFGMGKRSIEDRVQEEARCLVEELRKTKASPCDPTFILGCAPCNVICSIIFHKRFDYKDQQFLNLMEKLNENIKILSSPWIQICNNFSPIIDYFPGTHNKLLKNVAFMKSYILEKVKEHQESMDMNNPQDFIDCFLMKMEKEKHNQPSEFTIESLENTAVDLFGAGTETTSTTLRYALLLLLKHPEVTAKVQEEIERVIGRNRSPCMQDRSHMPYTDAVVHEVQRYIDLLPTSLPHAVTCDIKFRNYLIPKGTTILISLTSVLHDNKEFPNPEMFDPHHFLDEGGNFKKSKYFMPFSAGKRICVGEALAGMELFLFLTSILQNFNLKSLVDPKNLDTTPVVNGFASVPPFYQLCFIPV
O=C(Nc1ccc(Cl)cc1)c1cc2nc(C3CC3)cc(C(F)(F)F)n2n1 was tested, and the inhibition was -1.8% (inactive).
In the case of Cc1cc(NC(=O)/C=C/C(=O)N(c2ccccc2C)C(C(=O)NC2CCCC2)c2ccc(F)cc2)no1 (stereo not given), the inhibition is reported as 25.2% (inactive).
COCCOC(=O)C1=C(C)NC(=O)NC1c1ccc(Cl)cc1 (stereo not given) was tested, and the inhibition was -3% (inactive).
In the case of Cc1nnc(SCC(=O)N/N=C/c2cn(-c3ccccc3)nc2-c2ccc(F)cc2)n1-c1ccccc1, the inhibition is reported as 29.6% (inactive).
In the case of Cc1oc(CC(C)C)c(CN2CCCC2)c1C(=O)O, the inhibition is reported as -18.2% (inactive).
In the case of Cc1ccc(OCCCC(=O)Nc2ccc(N3CCOCC3)cc2)cc1, the inhibition is reported as 15.2% (inactive).
For Cc1oc(-c2ccccc2F)nc1CS(=O)(=O)CC(=O)NCCCN(C)C1CCCCC1, the inhibition was -10.6% (inactive).
For COc1ccc(CCNS(=O)(=O)c2ccc(F)cc2)cc1OC, the inhibition was 76.6% (active).
In the case of O=C(O)CCC(=O)NCc1ccc(C(=O)O)cc1, the inhibition is reported as 6.1% (inactive).
With COC(=O)[C@H](C)NC(=O)Nc1ccc(OC(F)(F)F)cc1 the inhibition was -2.6% (inactive).
For Nc1nonc1-c1noc(-c2ccc(Br)o2)n1, the inhibition was 2.6% (inactive).
For COc1ccccc1N1CCN(C(=O)Cn2nnc(-c3cccs3)n2)CC1, the inhibition was 47.2% (inactive).
With Cc1ccc(N(C(=O)CC2NC(=O)NC2=O)C2(C(=O)NC3CCCC3)CCCCC2)cc1 (stereo not given) the inhibition was 46.4% (inactive).
For Cc1nnc(NC(=O)CCCOc2ccccc2)s1, the inhibition was -8.5% (inactive).
For Cc1ccccc1OCc1nnc(SCC(=O)N2c3ccccc3Sc3ccc(Cl)cc32)o1, the inhibition was 57.3% (active).
In the case of Cc1c(CCO)c(=O)[nH]n1C(=O)c1c(F)cccc1F, the inhibition is reported as -4.2% (inactive).
With O=C(Cn1c(-c2ccccn2)nc2ccccc21)NCCN1CCOCC1 the inhibition was -10.5% (inactive).
O=C(COc1ccc(S(=O)(=O)NCCc2ccccc2)cc1)N1CCCC1 was tested, and the inhibition was 45.1% (inactive).
In the case of COc1ccc(OC)c(CN2C(=O)CCC2(C)C(=O)NC2CCCCCC2)c1 (stereo not given), the inhibition is reported as 30% (inactive).
In the case of CCOC(=O)c1cc(NC(=O)c2cccnc2)cc(C(=O)OCC)c1, the inhibition is reported as 37.8% (inactive).
With C/C(=C(\C#N)C(=O)NCCCN1CCOCC1)N(C)C the inhibition was -16.4% (inactive).
With CC(C)c1ccc(C(=O)NCCCc2ccccc2)cc1 the inhibition was 37.2% (inactive).
For CCCC(NS(=O)(=O)c1ccc(OC)cc1)C(=O)O (stereo not given), the inhibition was 12.5% (inactive).
With C=CCn1c(=S)[nH]c2nc3c(cc2c1=O)COC(C)(C)C3 the inhibition was 31.2% (inactive).
For COc1ccc(N(Cc2cc3cc(OC)ccc3[nH]c2=O)S(C)(=O)=O)cc1, the inhibition was 26.9% (inactive).
CN(C)/C=C/C(=O)c1ccccc1F was tested, and the inhibition was 14.6% (inactive).
In the case of COc1cc(C2C(C#N)=C(N)Oc3n[nH]c(-c4ccccn4)c32)cc(OC)c1OC (stereo not given), the inhibition is reported as -6.2% (inactive).
CCN(CC)S(=O)(=O)c1cccc(C(=O)Nc2ccccc2)c1 was tested, and the inhibition was 38.7% (inactive).
For COc1cc(C2C3C(=O)N(c4ccccc4)C(=O)C3ON2c2ccccc2)ccc1O (stereo not given), the inhibition was 69.1% (active).
For CCOc1ccc(/C(O)=C2/C(=O)C(=O)N(Cc3cccnc3)C2c2ccc(N(C)C)cc2)c(C)c1 (stereo not given), the inhibition was 20.8% (inactive).
With CCOc1ccc(OCC)c(NC(=O)C(NS(=O)(=O)c2ccc3c(c2)oc(=O)n3C)C(C)C)c1 (stereo not given) the inhibition was 17.9% (inactive).
With O=C(CSc1nc(-c2ccco2)cc(C(F)(F)F)n1)NCc1cccs1 the inhibition was 7.6% (inactive).
In the case of CCc1ccc(-c2nnn(Cc3nn[nH]n3)n2)cc1, the inhibition is reported as 23.5% (inactive).
In the case of Cc1ccc(S(=O)(=O)Cn2nnnc2CN2CCN(Cc3ccc4c(c3)OCO4)CC2)cc1, the inhibition is reported as 29.7% (inactive).
With Cc1cc(C)c(C#N)c(SCc2[nH]nc3c2C(c2ccccc2)C(C#N)=C(N)O3)n1 (stereo not given) the inhibition was 18.4% (inactive).
With COc1ccc(C)cc1N(C)C(=O)c1coc(=O)c2ccccc12 the inhibition was 33.1% (inactive).
In the case of CCOC(=O)N1CCN(C(=O)c2nn(-c3ccc(C)cc3)c(=O)c3c2c2ccccc2n3C)CC1, the inhibition is reported as 8.8% (inactive).
For CCOc1ccc(-c2cn(S(=O)(=O)c3cccc4nsnc34)nc2N)cc1, the inhibition was 62.6% (active).
Cc1cc2[nH]ncc2cc1NC(=S)NC(=O)c1ccccc1 was tested, and the inhibition was 97.8% (active).
For Cc1ccc(S(=O)(=O)N2CCC(C(=O)N[C@@H](C)C(=O)NCCc3ccccc3)CC2)cc1, the inhibition was -25.2% (inactive).
In the case of CCCC1NC(=O)NC(C)=C1C(=O)OCC (stereo not given), the inhibition is reported as 39.8% (inactive).
In the case of Cc1nc(SC(C)C)[nH]c(=O)c1Cc1ccccc1, the inhibition is reported as 26% (inactive).
FC(F)(F)c1ccc2nnc(-c3c(Cl)cccc3Cl)n2c1 was tested, and the inhibition was 25.7% (inactive).
CCCOc1ccc(CN(CCO)CCO)cc1C(=O)OC was tested, and the inhibition was 10.6% (inactive).
CCc1ccc2c(c1)cc(CN(C(=S)Nc1ccccc1Cl)C1CC1)c1nnnn12 was tested, and the inhibition was -11.3% (inactive).
With CCCOc1ccccc1C(=O)NCCCC(=O)O the inhibition was -8.2% (inactive).
With CCn1cc(C(=O)NCC2CCCO2)c(=O)c2cc(S(=O)(=O)N3CCCCC3)ccc21 (stereo not given) the inhibition was 44% (inactive).
With O=S(=O)(Cc1cc(Sc2ccccc2)nc(-c2ccccc2)n1)c1ccccc1 the inhibition was 52.5% (active).
With Cc1nc2ccc(NC(=O)N3CCC(c4ccccc4)C3)cc2nc1C (stereo not given) the inhibition was 51.4% (active).
In the case of CCOC(=O)CSc1nncc2ccc(OC)c(OC)c12, the inhibition is reported as 4.3% (inactive).
In the case of CC1(C)CC(=O)C(C=NCCN2CCN(C(=S)Nc3cccc(Cl)c3)CC2)=C(O)C1, the inhibition is reported as 51.8% (active).
For c1cnc(Nc2nc(-c3ccc4ccccc4c3)cs2)nc1, the inhibition was -3.5% (inactive).
COC(=O)c1sc(NC(=O)c2csc3c2CCCC3)nc1C was tested, and the inhibition was -7.3% (inactive).
For Cc1occc1C(=O)NNC(=S)NCC(C)C, the inhibition was 12.4% (inactive).
In the case of COc1ccc(-c2nn(C)c(=O)c3ccccc23)cc1NC(=O)COc1ccccc1, the inhibition is reported as 27.9% (inactive).
For CCOc1cc(S(=O)(=O)NC2CC(C)(C)NC(C)(C)C2)ccc1F, the inhibition was -1.2% (inactive).
In the case of CCOCC(=O)Nc1cc(OC)c(Cl)cc1OC, the inhibition is reported as 13.3% (inactive).
With Cc1ccc(-n2nc3ccc(NC(=O)/C=C/c4ccco4)cc3n2)cc1C the inhibition was 34.5% (inactive).
For COc1cccc(-n2c(Cc3cc(=O)[nH]c(=O)[nH]3)nnc2SCC(=O)Nc2ccccc2)c1, the inhibition was -48.2% (inactive).
With CCCCc1c(O)nc2n(c1=O)CCS2 the inhibition was -21.9% (inactive).
For Cc1c(NC(=O)CSc2cccc3cccnc23)c(=O)n(-c2ccccc2)n1C, the inhibition was -25.5% (inactive).
For CN(C(=O)CSc1nnnn1-c1ccccc1)C1CCCCC1, the inhibition was 36.3% (inactive).
In the case of COc1ccc(NC(=O)ON=C2c3ccccc3-c3ccccc32)cc1, the inhibition is reported as 16% (inactive).
Cc1cc(C(=O)CC#N)c(C)n1CC(F)(F)F was tested, and the inhibition was 19.4% (inactive).
With COc1ccc(-c2nn3c(-c4ccccc4)nnc3s2)cc1OC the inhibition was 6.9% (inactive).
Cc1ccc(CNC(=O)c2ccccc2CCc2ccccc2)cc1 was tested, and the inhibition was 29.1% (inactive).
With Cc1ccc(S(=O)(=O)n2nc(OC(=O)C(C)(C)C)cc2N)cc1 the inhibition was 50.4% (active).
In the case of COC(=O)[C@H](Cc1ccccc1)NC(=O)N1CC(C)OC(C)C1 (stereo not given in full), the inhibition is reported as 4.3% (inactive).
In the case of CC(CCc1ccccc1)NC(=O)c1ccc(Br)o1 (stereo not given), the inhibition is reported as 18.7% (inactive).
In the case of Cc1noc(C)c1COC(=O)c1cc2ccccc2cc1O, the inhibition is reported as 91.6% (active).
CCC(Oc1ccccc1)C(=O)NCc1cccnc1 (stereo not given) was tested, and the inhibition was 8.8% (inactive).
In the case of CCOC(=O)c1nc(Nc2ccc(C(=O)OC)cc2)c2ccccc2n1, the inhibition is reported as 59.5% (active).
With C=C1c2cc(CC)ccc2NC(=O)N1c1ccc(C)cc1 the inhibition was 10.6% (inactive).
With Cn1c2c(c(=O)n(C)c1=O)[C@@H]1c3c(ccc4ccccc34)OC[C@@H]1CO2 the inhibition was 18.4% (inactive).
For CCOC(=O)CSc1nc2c(c(=O)n(Cc3ccccc3Cl)c(=O)n2C)n1C, the inhibition was -7.5% (inactive).
For Cc1nn(C)c(Oc2ccccc2)c1CCNS(=O)(=O)c1ccc(F)cc1, the inhibition was 49.8% (inactive).
For CCC(C)NC(=O)c1cc(Cl)ccc1OC (stereo not given), the inhibition was -166% (inactive).
With CN1CC(c2ccccc2)C2(COc3ccccc3C2=O)C12C(=O)Nc1ccccc12 (stereo not given) the inhibition was 20.5% (inactive).
In the case of O=C(CCCOc1ccccc1)Nc1cccc(C(=O)O)c1, the inhibition is reported as 9.5% (inactive).
Cc1cc(=O)oc2cc(OCC3CC(c4ccccc4Cl)=NO3)ccc12 (stereo not given) was tested, and the inhibition was 65.7% (active).
For CCOc1cccc(C(=O)Nc2nnc(-c3cccs3)s2)c1, the inhibition was -32.5% (inactive).
In the case of COc1ccc(-c2nc(CCNC(=O)c3ccc(Br)o3)cs2)cc1, the inhibition is reported as 62.2% (active).
CCCC(=O)N1c2ccccc2NC2=C(C(=O)CCC2)C1c1ccc(F)cc1 (stereo not given) was tested, and the inhibition was 8.5% (inactive).
For N#C/C(=C(/O)Cc1cccc2ccccc12)c1nc2ccccc2s1, the inhibition was 76.6% (active).
COc1ccccc1NC(=O)CSc1nnc(Cc2cccn2C)n1-c1ccc(F)cc1 was tested, and the inhibition was 62.7% (active).
For Cc1noc(/C=C/c2ccco2)c1S(=O)(=O)N1CCC(C(=O)N2CCc3ccccc32)CC1, the inhibition was 76.9% (active).
In the case of COc1cc(/C=C(\C#N)c2nc3c(s2)CC(C)CC3)ccc1O (stereo not given), the inhibition is reported as -74.5% (inactive).
COc1ccc(N2CCN(C(=O)CSc3nnc4ncccn34)CC2)cc1 was tested, and the inhibition was 18.5% (inactive).
In the case of CCOC(=O)c1cccc(NC(=O)CN(c2ccc(C)cc2)S(=O)(=O)c2c(C)noc2C)c1, the inhibition is reported as 65.9% (active).
In the case of Cc1c(CN2CCC(C)CC2)c(=O)n(-c2ccccc2)n1C, the inhibition is reported as -8% (inactive).
With COCc1cc(=O)[nH]c2cc(NC(=O)C(F)(F)F)c(C)cc12 the inhibition was 13.9% (inactive).
With O=C(NCc1cccnc1)c1cn(-c2ccccc2)nc1-c1cccs1 the inhibition was 95.7% (active).
With Fc1ccc(Br)cc1/C=N/n1cnnc1 the inhibition was 6.6% (inactive).
With CCC(C)Sc1nnc(-c2c[nH]c3ccccc23)n1CCOC (stereo not given) the inhibition was -4.5% (inactive).
O=C(CSc1nnc(-c2cccs2)n1-c1ccccc1)NCc1ccco1 was tested, and the inhibition was 70.7% (active).

From PubChem BioAssay AID777 (Sanford-Burnham Center for Chemical Genomics, 2007)
